Data on 14 compounds can be found in PubChem BioAssay (NCI).

What all share (experiment): NCI-60 one-dose screen, 48 h (100 = growth as untreated, 0 = no growth, -100 = all killed)
One test has as its system NCI-H226 lung. The conditions noted are these: 10 µM unless noted.
The next test has as its system NCI-H322M lung. Particulars: 10 µM unless noted.
In the next test the test system is HOP-62 NSCLC. The conditions noted are these: 10 µM unless noted.
Another test has as its system NCI-H460 lung. The conditions noted are these: 10 µM unless noted.
The next test relates to HOP-92 NSCLC. Particulars: 10 µM.
The subject of a further test is NCI-H522 lung. The conditions noted are these: 10 µM unless noted.
The next test relates to A549/ATCC NSCLC. Particulars: 10 µM unless noted.
Another test has as its system 786-0 renal. Particulars: 10 µM unless noted.
A further test deals with COLO 205 colon. Particulars: 10 µM unless noted.
Another test has as its system NCI-H23 lung. Particulars: 10 µM unless noted.

This is part of a sample that, as a whole, favours compounds with a hit. Of some 83,000 tested, about 20% had one in any assay.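 Cells were grown in 96-well plates and exposed to the test compound at a single concentration for 48 hours; results are reported as percent growth, with values below 10 considered active.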 Unmarked numbers belong to inactive results. Calls of active or inactive are those of the source.

Turning to `CC(=O)O[C@@H]1C(=O)N(c2cnccn2)[C@H]1c1ccccc1[N+](=O)[O-]`, the growth with NCI-H226 lung is 39.3%; in the test with NCI-H322M lung, 36.6%; in the test with HOP-62 NSCLC, 41.5%; in the test on NCI-H460 lung, -5.1% (active); with HOP-92 NSCLC, 9.48% (active); with NCI-H522 lung it was -45.7% (active). Besides, the growth in the test with A549/ATCC NSCLC is 14.4%; with 786-0 renal, 14.7%; in the test on COLO 205 colon it was 20.9%.

As to `CCCSc1nc(Nc2ccc(/C(C)=N\NC(N)=S)cc2)c(C#N)c(-c2ccccc2)n1`, the growth was 49.4% in the test on NCI-H226 lung; 84.3% with NCI-H322M lung; 84.2% in the test with HOP-62 NSCLC; 32.7% in the test on NCI-H460 lung; -8.02% (active) with HOP-92 NSCLC; 85.2% with NCI-H522 lung. Also, the growth in the test on A549/ATCC NSCLC was 43.7%; with 786-0 renal, 60.3%; in the test with COLO 205 colon, 79.9%.

As to `CCCC(=O)NC(c1cccnc1)c1cc(C(C)(C)C)c2cccnc2c1O` (centres undefined), the growth in the test with NCI-H226 lung was 12.7%; in the test on NCI-H322M lung it was 33.6%; in the test on HOP-62 NSCLC, 25.9%; with NCI-H460 lung, 3.55% (active); in the test on HOP-92 NSCLC, 50.5%; in the test on NCI-H522 lung, 7.22% (active). In addition, the growth is 18.2% in the test on A549/ATCC NSCLC, 2.54% (active) with 786-0 renal and 20.3% in the test on COLO 205 colon.

For `C[C@@H](Nc1c(C#N)cnc2ccc(-c3cnc(Cl)c(NS(C)(=O)=O)c3)cc12)c1ccccc1`, the growth in the test with NCI-H23 lung was 6.8% (active); in the test on NCI-H226 lung, -3.88% (active); in the test with NCI-H322M lung it was 12.1%; in the test with HOP-62 NSCLC, 11.6%; in the test on NCI-H460 lung it was 2.56% (active); in the test on 786-0 renal, 4.25% (active). In the test with COLO 205 colon, the growth was 16.5%.

Turning to `CN1CCN(Cc2ccc(NC(=O)c3cncc(C#Cc4cnc5ccc(N6CCN(C)CC6)nn45)c3)cc2C(F)(F)F)CC1`, the growth was 28% in the test with NCI-H226 lung; 35.5% in the test with NCI-H322M lung; 28.8% with HOP-62 NSCLC; -82.4% (active) in the test on NCI-H460 lung; -16.1% (active) in the test on HOP-92 NSCLC; 82.1% with NCI-H522 lung. The growth with A549/ATCC NSCLC is -71.4% (active); with 786-0 renal, -84.6% (active); with COLO 205 colon it was 38.9%.

For `COc1ccc(-c2nn(-c3ccc(S(C)(=O)=O)cc3)cc2/C=N/O)cc1`, the growth in the test on NCI-H226 lung is 94.7%; with NCI-H322M lung, 108%; with HOP-62 NSCLC, 109%; with NCI-H460 lung it was 102%; in the test with HOP-92 NSCLC it was 98.8%; in the test on NCI-H522 lung it was 100%. The growth in the test on A549/ATCC NSCLC was 105%; with 786-0 renal, 105%; in the test on COLO 205 colon, 119%.

With `NC/C(=C/F)COc1ccc2nc(NCc3cccnc3)oc2c1`, the growth was 92.8% in the test with NCI-H23 lung; 94.3% in the test on NCI-H226 lung; 111% with NCI-H322M lung; 77% in the test with HOP-62 NSCLC; 98.8% with NCI-H460 lung; 92.5% in the test on 786-0 renal. Also, in the test with COLO 205 colon, the growth is 111%.

With `O=C(CSc1nc2ccccc2c(=O)n1-c1ccccc1)Nc1ccc(-c2nc3ccc([N+](=O)[O-])cc3[nH]2)cc1`, the growth is 82% in the test with NCI-H226 lung; 97.8% with NCI-H322M lung; 99.1% with HOP-62 NSCLC; 63.5% in the test with NCI-H460 lung; 99.1% in the test on HOP-92 NSCLC; 75.2% with NCI-H522 lung. Further, the growth was 95.2% with 786-0 renal and 110% in the test on COLO 205 colon.

In the case of `CC(=O)c1ccc(Nc2nc(SCC(C)C)nc(-c3ccc(F)cc3)c2C#N)cc1`, the growth in the test with NCI-H226 lung is 114%; in the test with NCI-H322M lung it was 116%; with HOP-62 NSCLC, 116%; with NCI-H460 lung it was 109%; with HOP-92 NSCLC, 118%; in the test with NCI-H522 lung, 103%. The figures for the growth in the test with A549/ATCC NSCLC, in the test with 786-0 renal and with COLO 205 colon were 109%, 105% and 115%, respectively.

Regarding `CC1(C)CC[C@]2(C(=O)N3CCOCC3)CC[C@]3(C)C(=CC[C@@H]4[C@@]5(C)C/C(=C/c6ccco6)C(=O)C(C)(C)[C@@H]5CC[C@]43C)[C@@H]2C1`, the growth was 86.6% in the test with NCI-H23 lung; 69% in the test with NCI-H226 lung; 102% with NCI-H322M lung; 87% in the test with HOP-62 NSCLC; 98.5% in the test with NCI-H460 lung; 87.8% with A549/ATCC NSCLC. Also, the growth in the test on 786-0 renal is 79.5%; in the test with COLO 205 colon, 108%.

As to `COc1cccc(N2CCN(c3ncnc4c3[nH]c3ccc(F)cc34)C[C@H]2C)c1`, the growth in the test with NCI-H226 lung is 33.5%; in the test on NCI-H322M lung, 89.6%; with HOP-62 NSCLC it was 56.6%; with NCI-H460 lung it was 66.3%; in the test on HOP-92 NSCLC, 53.3%; in the test on NCI-H522 lung, 33.1%. Moreover, the growth with A549/ATCC NSCLC is 61%; with 786-0 renal, 71.4%; with COLO 205 colon, 61.4%.

Take `COC(=O)c1ccc(NC2=C/C(=N/S(=O)(=O)c3ccc(C(=O)O)cc3)c3ccccc3C2=O)cc1`: the growth with NCI-H226 lung is 32.7%; with NCI-H322M lung it was 107%; with HOP-62 NSCLC, 88.2%; in the test on NCI-H460 lung, 96.3%; with HOP-92 NSCLC, 23.3%; in the test on NCI-H522 lung it was 81.7%. Moreover, the growth in the test with A549/ATCC NSCLC is 98.7%; in the test on 786-0 renal it was 9.38% (active); in the test with COLO 205 colon, 115%.

For the compound `C=C(C)[C@@H]1CC[C@]2(COP(=O)(OCC)OCC)CC[C@]3(C)[C@H](CC[C@@H]4[C@@]5(C)CCCNC(C)(C)[C@@H]5CC[C@]43C)[C@@H]12`, the growth is 37.1% in the test on NCI-H23 lung; 53.8% with NCI-H226 lung; 84.7% in the test on NCI-H322M lung; 62.9% in the test with HOP-62 NSCLC; -32.8% (active) in the test with NCI-H460 lung; 36.3% with A549/ATCC NSCLC. Besides, the figures for the growth in the test with 786-0 renal and in the test with COLO 205 colon were 35.7% and -15.4% (active), respectively.

In the case of `Cn1cc(-c2cc(N)n3nc(-c4cn(C)c5ccccc45)cc3n2)c2ccccc21`, the growth with NCI-H226 lung is 113%; in the test on NCI-H322M lung, 98.5%; with HOP-62 NSCLC, 108%; in the test on NCI-H460 lung, 93.3%; in the test on HOP-92 NSCLC it was 88.8%; in the test with NCI-H522 lung, 109%. Besides, the values for the growth in the test on A549/ATCC NSCLC, in the test on 786-0 renal and with COLO 205 colon were 75.8%, 63.7% and 123%, respectively.
